# In the supplement of paper PMC11417369:
# Over roughly 25,000 sequences, “ln(normalized median fluorescence intensity)” has its median near 9.3; the highest 2% begin near 10. The sample holds the highest values, similar sequences and a random draw of the others, so the mix is not that of the screen.
# System: PF3D7_0420300 AP2 domain 1 (GST-tagged)
# Test: gcPBM binding intensity (ln(normalized median fluorescence intensity)); higher = stronger DNA binding
# In short: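 GST-tagged P. falciparum DNA-binding domains produced in E. coli were incubated for 1 h on an Agilent 4 × 180k array of primer-extended double-stranded 36-bp intergenic genomic probes with negative controls. Binding intensity is the highest Masliner-normalised natural-log median intensity across replicate spots of either probe orientation, with bound protein detected by Alexa488 anti-GST antibody at 488 nm.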
row,Sequence,gcPBM binding intensity (ln)
1,ATGTTGTACAAACACACACACAAAAAAAAAATAAAA [CACACA_site2406],9.89
2,AATAAAAAAAAAAAAAAAAAAAAAAAGACACTAAAA [CACACA_negctrl_site1075],9.33
3,TTTTATGATAATTTTGCACACACTTAGGAAAAATTA [CACACA_site1556],9.31
4,AAAATACAGAAACACACACACACACCCATATATATA [CACACA_site3559],10.3
5,CGCGCACACGGACACACACACACACGGATATAAATA [CACACA_site7102],10.2
6,TATATACCTATATACACACACATATATAAATAAATA [CACACA_site7341],9.86
7,AATACAATTTTTAACACACACACAATAATACAGATA [CACACA_site4823],10.2
8,ATACATATATACATATGTACATATATATATATATAT [XGTACX_site8206],9.3
9,ATTTAATTTTTTTTTAAACACACATTTTTTTATTTA [CACACA_site8880],9.36
10,GTTAAAAAAAGGAGAGATCTCACACAAATATATATA [GTGCAC_negctrl_site117],9.22
11,AAAATTATTTAGTAAGTGCAAAAAAAAAAAAAAAAA,8.78
12,TATATTAACAAAATGGTGCAATAATTTCTATATTGT [GTGCAC_site9430],9.21
13,GATAATTATGGACACACACACACACCCACAACTAAA [CACACA_site8824],10.3
14,CAACATTTGAAACACACACACATACAAACAAACAAA [CACACA_site3306],10.2
15,AATATGTCTTAAAAAAGTACATAAATTTTAACTTCA [XGTACX_site6670],8.84
16,TTTTTTTTTTTTTTTGGTACACATTTTGGTTAATGG [XGTACX_site5109],9.06
17,ATATATATATATCACGCACACACGAATTTTAAATAT [CACACA_site3131],9.65
18,TATAAAATACTGTATCGATGGGGGAGGGCGCAGGGG [TGCATGCA_negctrl_site250],11
19,AAAAAAAAAAAACACACACACAAAATAAACAAACAA [CACACA_site2721],10.3
20,CAATTTATAAAGAAAACACACATATACCTATATACA [CACACA_site6710],9.55
21,TTTTACTTAAAACACACACACACAAAAAAAAAAAAA [CACACA_site947],9.96
22,AATTAATATTTAAATTGTACATGAACATTTTAATGT [XGTACX_site462],8.97

row,Sequence,gcPBM binding intensity (ln)
1,AGAATAAAAAGGAACACACACACACCCATATATATA [CACACA_site3590],10.1
2,TACAATATAAAATACACACACACAAACATATATTTA [CACACA_site5941],10.2
3,TATACTTTATATATTTTGTATATATATTTTTTTTAT [TGCATGCA_negctrl_site530],9.34
4,TTAATTATATTATGCACACACAATTGGAAAAAAAAT [CACACA_site1958],9.64
5,TTAAACTTGAAACACACACACACACCGATATAAAAA [CACACA_site4578],10.2
6,TTTAGTGTTATAAAAAGTACATAATAATTCCTTTTC [XGTACX_site3208],8.95
7,CATACACATAGACACACACACATATATACCTATATA [CACACA_site6644],10.1
8,ATATATATATAGTGCACACTTAAGAATATAAAGAGG [CACACA_site1151],9.45
9,AAAAATGTAAAGTGCGTGCACAAAATATTTGGAAAA,9.27
10,TATACACGCGGACACACACACACACGCAAAAAAAAA [CACACA_site6377],10.1
11,AAAGGGGAGATATGAACACACAAAAAAAAAATATAT [CACACA_site7378],9.58
12,ATTAGTTTTATATATAGTACATATAATTTTGAAGGT [XGTACX_site7445],9.2
13,ACAAAATGTAAATAAACACACATATATATATATATA [CACACA_site1281],9.3
14,AAGGATATAACATACACACACACACCCATATATATA [CACACA_site4142],10.3
15,TAATATAACAAAAAAATAAAATAAAATAAAAAATAA [CACACA_negctrl_site109],9.35
16,AAAAAAAAAAAACACACACACACATAAATATATATA [CACACA_site149],10.2
17,GCCATTGTACCATCCACACACATATAAATATGTATA [CACACA_site7303],9.85
18,AAATTCCACGAACACACACACATATAAATAAATAAA [CACACA_site6697],9.97
19,TATATACACAGACACACACACACATACACGCACATA [CACACA_site6909],10.3
20,TGAATATTCATGTGTGTGCGCATGTTGTTAGACCAT [GTGCAC_site9869],9.69
21,TAAATACAAAAATGCACACGAAAAGTAATATATATA [CACACA_site6151],9.64
22,CCTAAATTATATTATGCACACTTAAAAATATATTTA [CACACA_site5861],9.14

row,Sequence,gcPBM binding intensity (ln)
1,AACAAATACGAACACACACACACACTAAAAAAAAAA [CACACA_site6386],10.2
2,TATATACACCCACATACACACAAATAAAAAAACACC [CACACA_site3414],9.98
3,ATAGACAGCGCACAAACACACAAACACGCACGCACA [CACACA_site6349],9.6
4,CAAGCACAGAAACACACACACACACCGACACAGACA [CACACA_site4359],10.2
5,CTTGTATATAAACACACACACACTTTCTTTTTTTAA [CACACA_site8602],9.91
6,ATAAAATGAACAAACACACACACATATATTTATATA [CACACA_site7181],10.1
7,TGTAAATTTGGCATCACACATAAATAAACATATAAA [CACACA_site4497],9.4
8,AAAAAAAACAGACACACACACATACAAAATATATAT [CACACA_site1449],10.2
9,TTTCTTTTTTTTTTTATTTACCTGAATTATGTATTA [TGCATGCA_negctrl_site345],9.24
10,CATAAATACAAATATACACACATATTTATATTTATA [CACACA_site7277],9.54
11,GATGTATTCATACATGCACACGTACATATTTAAATA [CACACA_site9299],9.34
12,AAATAATATAAACATACACACACACCGATATATATA [CACACA_site8945],10.2
13,TATACCTATAAATACACACACATATATAAATAAATA [CACACA_site6730],10
14,AAGAATTATATTAATAGTACATATATATTAATTTAT [XGTACX_site5713],9.08
15,AAACAAATAAAATTTATTAAAAAGGTCATATTATTA [CACACA_negctrl_site85],9.12
16,ACGTTTACGTTATTATGTACGTAATATATCATACCT [XGTACX_site5006],9.09
17,TATTTACACAAAATAAAATATATTATATATATATAT [TGCATGCA_negctrl_site381],8.93
18,TGAGTATATAAATACACACACATATATATATTTTAA [CACACA_site5130],9.61
19,TTTTTATTTTTTTACAGTACATAAAATAAATAAATA [XGTACX_site6596],8.84
20,AAAGAAGGTAAACACACACACACACCGACAAAAAAA [CACACA_site9255],10.3
21,CACATACATATATACACACACAAAATAATAAAATAA [CACACA_site2308],10
22,CCCACAGACGGACACACACACACATATATATATATA [CACACA_site4352],10.1

row,Sequence,gcPBM binding intensity (ln)
1,TTAATTTTTAGAAGAACACACACATATATATTATGA [CACACA_site7969],9.59
2,TTACCATAAGTATGTGGTACACTTTAAATGAAGATA [XGTACX_site6972],8.88
3,CTTTGCCTTAAAAAGGAACACACATGCTTTTTTTAG [CACACA_site8219],9.22
4,TTTACAAAAAATTATACACACACGTACAGATAAATA [CACACA_site4678],9.89
5,GCTTAATACAGAATAACACACAAAATAAATAAATAA [CACACA_site4041],9.56
6,CAAAGACACAAACACACACACACATACATACATACA [CACACA_site453],10.1
7,TTAATACATTAAATATGTACTTATATATCTCAACTA [XGTACX_site3997],9.11
8,TTATATATTAAGAAATGTACGAAAAAAAAAATTATA [XGTACX_site3893],9.2
9,GCGGCGGTATCATGCACACGTATATATTGTAACAGT [CACACA_site4958],9.27
10,AACAATATATTGAATAGTACATATATATAAACATAT [XGTACX_site2811],9.46
11,AAAAAACACGCGCACACACACACACGCGCCCACATA [CACACA_site7106],10.3
12,TATATACAGAAACACACACACACATATATATATATA [CACACA_site2247],10.1
13,ATAATCCACAAGCACACACACACACCCATATATATA [CACACA_site1268],10.2
14,ATAATCCTGAAACACACACACACACCCATAAATAAA [CACACA_site481],10.1
15,CAAAAGAAGGTAAACACACACACACGCATACAAAAA [CACACA_site7724],10.1
16,AATATAAGCAAATACACACACACATATATATATATA [CACACA_site3805],10
17,AATACAATATAGTGAAAAATAATTAAATACAATAAG [XGTACX_negctrl_site161],9.6
18,AAAAAAAAAAAAAACACACATACACGCCCACCCATA [CACACA_site3391],10.2
19,TCTTAAAAAATAGGGACACGTAAATATAATATATAA [CACACA_negctrl_site554],9.4
20,ATATTATAATTAAAACGTACGTATTTATGAATTCAT [XGTACX_site1047],9.16
21,ATACTAAATGAACACACACACATATAGATTTATAAC [CACACA_site6200],10.2
22,AATGACAACCTTGTCACACATATATATATATATATA [CACACA_site5977],9.17
